In paper PMC8384837, “Expanding the binding specificity for RNA recognition by a PUF domain”:

Legend:
Assay in all cases: yeast three-hybrid, YBZ-1, SC-Leu-His + 0.5 mM 3-AT, 4 days
Conditions in all cases: tags: N-Gal4 AD-HA kept; label: inside an RPR1-promoter hybrid RNA with tandem MS2 sites; ssRNA
[1] = biological target: PUM1 PUF domain R5-GHL (Homo sapiens, UniProt Q14671 828-1176, C1007G;R1008H;Q1011L)
Summary of the method: (§1)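 Matching RNA elements and Pumilio-1 PUF domain libraries, randomized at the three base-contacting residues of every repeat, were co-expressed from a centromeric plasmid in strain YBZ-1 (LexA–MS2 coat fusion, HIS3 reporter). The repeat regions were PCR-amplified and Illumina-sequenced from cells grown four days on SC-Leu (input) or SC-Leu-His + 0.5 mM 3-AT (selection). The interaction score is the log change in variant frequency from input to selection. It is computed in log2, with a pseudocount of 1 for absent variants.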

[2] = biological target: PUM1 PUF domain R5-RHS (Homo sapiens, UniProt Q14671 828-1176, C1007R;R1008H;Q1011S)
Summary of the method: as §1

[3] = biological target: PUM1 PUF domain R5-KFS (Homo sapiens, UniProt Q14671 828-1176, C1007K;R1008F;Q1011S)
Summary of the method: as §1

[4] = biological target: PUM1 PUF domain R7-KQC (Homo sapiens, UniProt Q14671 828-1176, S1079K;N1080Q;E1083C)
Sequence of PUM1 PUF domain R7-KQC (Q14671 828-1176 S1079K/N1080Q/E1083C): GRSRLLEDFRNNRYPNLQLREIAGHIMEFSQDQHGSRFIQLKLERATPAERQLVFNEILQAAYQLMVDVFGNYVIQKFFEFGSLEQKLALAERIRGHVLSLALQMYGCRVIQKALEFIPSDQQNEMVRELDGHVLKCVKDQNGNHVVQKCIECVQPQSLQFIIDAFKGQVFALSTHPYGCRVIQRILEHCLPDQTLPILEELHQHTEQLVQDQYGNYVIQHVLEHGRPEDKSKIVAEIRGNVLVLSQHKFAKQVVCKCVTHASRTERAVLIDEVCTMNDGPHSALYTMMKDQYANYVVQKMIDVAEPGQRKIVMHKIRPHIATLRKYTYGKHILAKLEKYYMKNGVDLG
Summary of the method: as §1

[5] = biological target: PUM1 PUF domain R5-RFQ (Homo sapiens, UniProt Q14671 828-1176, C1007R;R1008F)
Summary of the method: as §1

[6] = biological target: PUM1 PUF domain R8-RFW (Homo sapiens, UniProt Q14671 828-1176, N1122R;Y1123F;Q1126W)
Sequence of PUM1 PUF domain R8-RFW (Q14671 828-1176 N1122R/Y1123F/Q1126W): as the sequence (Q14671 828-1176 S1079K/N1080Q/E1083C) above, with K252S, Q253N, C256E, N295R, Y296F, Q299W counted along it
Summary of the method: as §1

[7] = biological target: PUM1 PUF domain R2-LWH (Homo sapiens, UniProt Q14671 828-1176, N899L;Y900W;Q903H)
Sequence of PUM1 PUF domain R2-LWH (Q14671 828-1176 N899L/Y900W/Q903H): as the sequence (Q14671 828-1176 S1079K/N1080Q/E1083C) above, with N72L, Y73W, Q76H, K252S, Q253N, C256E counted along it
Summary of the method: as §1

[8] = biological target: PUM1 PUF domain R4-WST (Homo sapiens, UniProt Q14671 828-1176, N971W;H972S;Q975T)
Sequence of PUM1 PUF domain R4-WST (Q14671 828-1176 N971W/H972S/Q975T): as the sequence (Q14671 828-1176 S1079K/N1080Q/E1083C) above, with N144W, H145S, Q148T, K252S, Q253N, C256E counted along it
Summary of the method: as §1

[9] = biological target: PUM1 PUF domain R4-PFF (Homo sapiens, UniProt Q14671 828-1176, N971P;H972F;Q975F)
Sequence of PUM1 PUF domain R4-PFF (Q14671 828-1176 N971P/H972F/Q975F): as the sequence (Q14671 828-1176 S1079K/N1080Q/E1083C) above, with N144P, H145F, Q148F, K252S, Q253N, C256E counted along it
Summary of the method: as §1

[10] = biological target: PUM1 PUF domain R3-GPD (Homo sapiens, UniProt Q14671 828-1176, C935G;R936P;Q939D)
Summary of the method: as §1

[11] = biological target: T1, PUM1 PUF domain R6-MHR (Homo sapiens, UniProt Q14671 828-1176, N1043M;Y1044H;Q1047R)
T1 sequence: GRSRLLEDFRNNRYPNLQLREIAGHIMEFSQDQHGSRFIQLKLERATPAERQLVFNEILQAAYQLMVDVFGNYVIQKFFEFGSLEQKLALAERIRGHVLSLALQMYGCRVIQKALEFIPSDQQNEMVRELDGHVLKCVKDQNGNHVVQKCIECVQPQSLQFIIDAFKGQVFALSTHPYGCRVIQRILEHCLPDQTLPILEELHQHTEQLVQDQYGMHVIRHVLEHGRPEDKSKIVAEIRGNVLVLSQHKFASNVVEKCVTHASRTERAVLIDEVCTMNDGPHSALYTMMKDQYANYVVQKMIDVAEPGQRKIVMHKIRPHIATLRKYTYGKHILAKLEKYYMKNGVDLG
Summary of the method: as §1

[12] = biological target: PUM1 PUF domain R3-VRA (Homo sapiens, UniProt Q14671 828-1176, C935V;Q939A)
Summary of the method: as §1

[13] = biological target: PUM1 PUF domain R5-DHC (Homo sapiens, UniProt Q14671 828-1176, C1007D;R1008H;Q1011C)
Summary of the method: as §1

[14] = biological target: PUM1 PUF domain R4-NRN (Homo sapiens, UniProt Q14671 828-1176, H972R;Q975N)
Summary of the method: as §1

[15] = biological target: PUM1 PUF domain R4-CNV (Homo sapiens, UniProt Q14671 828-1176, N971C;H972N;Q975V)
Summary of the method: as §1

Sequence of PUM1 PUF domain R5-GHL (Q14671 828-1176 C1007G/R1008H/Q1011L): as the sequence (Q14671 828-1176 S1079K/N1080Q/E1083C) above, with C180G, R181H, Q184L, K252S, Q253N, C256E counted along it

Sequence: GGCUAGAACUAGUGGAUCCCCCGGCGCCCGGCGGCUCGAGCCCGGGUAAGUGUUAAUAGUCUGCAUGCCGCCGGGCGCCAUGCCUGCAGGUCGACUCUAGAAAACAUG
- binding signal [1]: 3.73 log2 enrichment (interaction score)
- binding signal [2]: 5.74 log2 enrichment (interaction score)
- binding signal [3]: 5.06 log2 enrichment (interaction score)

Sequence: GGCUAGAACUAGUGGAUCCCCCGGCGCCCGGCGGCUCGAGCCCGGGUAAGUCUAAAUAGUCUGCAUGCCGCCGGGCGCCAUGCCUGCAGGUCGACUCUAGAAAACAUG
- binding signal [4]: 2.83 log2 enrichment (interaction score)

Sequence: GGCUAGAACUAGUGGAUCCCCCGGCGCCCGGCGGCUCGAGCCCGGGUAAGUGUGAAUAGUCUGCAUGCCGCCGGGCGCCAUGCCUGCAGGUCGACUCUAGAAAACAUG
- binding signal [1]: 2.8 log2 enrichment (interaction score)
- binding signal [5]: 3.05 log2 enrichment (interaction score)
- binding signal [2]: 3.89 log2 enrichment (interaction score)

Sequence: GGCUAGAACUAGUGGAUCCCCCGGCGCCCGGCGGCUCGAGCCCGGGUAAGUGUAAAUAGUCUGCAUGCCGCCGGGCGCCAUGCCUGCAGGUCGACUCUAGAAAACAUG
- binding signal [6]: 4.68 log2 enrichment (interaction score)
- binding signal [7]: 2.74 log2 enrichment (interaction score)
- binding signal [1]: 4.22 log2 enrichment (interaction score)
- binding signal [8]: 0.36 log2 enrichment (interaction score)
- binding signal [9]: 5.26 log2 enrichment (interaction score)
- binding signal [10]: 1.39 log2 enrichment (interaction score)
- binding signal [11]: 5.76 log2 enrichment (interaction score)
- binding signal [5]: 2.95 log2 enrichment (interaction score)
- binding signal [2]: 4.26 log2 enrichment (interaction score)
- binding signal [12]: 3.97 log2 enrichment (interaction score)
- binding signal [13]: 2.98 log2 enrichment (interaction score)
- binding signal [14]: 2.83 log2 enrichment (interaction score)
- binding signal [15]: 0.77 log2 enrichment (interaction score)
- binding signal [3]: 4.28 log2 enrichment (interaction score)
